Among the data in article PMC10726135, “HNF4α isoforms regulate the circadian balance between carbohydrate and lipid metabolism in the liver” are binding signal values, retold here.

The full ranking holds about 18,000 sequences; the median of “log2 normalized intensity” is about 0.36, and the highest 2% start at about 7.3. For the sample, the highest values were picked, then their nearest neighbours and some sequences at random.

The assay addresses T1, HNF4alpha8 (COS-7 nuclear extract) (Homo sapiens, UniProt P41235-5 1-452).
T1 sequence: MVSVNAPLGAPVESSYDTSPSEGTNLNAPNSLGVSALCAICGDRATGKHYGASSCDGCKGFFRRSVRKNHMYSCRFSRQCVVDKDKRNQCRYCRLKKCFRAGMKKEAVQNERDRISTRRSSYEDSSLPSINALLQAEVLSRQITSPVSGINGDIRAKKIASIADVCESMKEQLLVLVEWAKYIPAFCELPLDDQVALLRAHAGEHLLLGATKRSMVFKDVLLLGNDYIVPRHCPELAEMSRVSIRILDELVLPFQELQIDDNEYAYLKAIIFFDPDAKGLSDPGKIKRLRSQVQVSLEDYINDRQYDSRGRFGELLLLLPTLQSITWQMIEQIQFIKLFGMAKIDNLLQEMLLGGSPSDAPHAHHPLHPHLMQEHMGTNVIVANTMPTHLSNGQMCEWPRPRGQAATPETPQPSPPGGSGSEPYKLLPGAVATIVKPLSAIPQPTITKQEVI
The assay is described as follows: protein-binding microarray; COS-7 nuclear extract on double-stranded Agilent 4x180k PBM; binding buffer, salt, pH and temperature not given in the material; high values mean tight binding. Particulars: chain copies: 2; label: 3' end of strand 1 on the slide; dsDNA, one strand shown. In a few lines:
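A human HNF4α isoform was expressed in COS-7 cells by transient CaPO4 transfection, and nuclear extracts were prepared. These were applied to a custom Agilent SurePrint G3 4x180k array carrying ~44,000 test sequences in quadruplicate as double-stranded ~60-nt oligonucleotides, and an Agilent G2565CA scanner imaged bound HNF4α at 2-µm resolution. The background-corrected, normalized gProcessedSignal from Agilent software was used as the binding signal.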
“TCCCTTTGATATTTATCAAGATGAACTTTGGCCTAGGGAGATTAGAGTATCGGTCGA”: the binding signal amounted to 5.51 log2 normalized intensity.

Regarding “CTGGTTGGAATTCCAGTGTTCACATCTGATGCCTAGGGAGATTAGAGTATCGGTCGA”, the binding signal was determined as 1.09 log2 normalized intensity.

Consider “TAGGTTTGTGAGTCCAAAGGTCAGCCGGGGGCCTAGGGAGATTAGAGTATCGGTCGA”, for which the binding signal is 8.36 log2 normalized intensity.

As for “ACAAAGATCATAAATGCCTCCCCCTCTTTAGCCTAGGGAGATTAGAGTATCGGTCGA”, the binding signal stood at 3.85 log2 normalized intensity.

On to “AGACCTTTGACATCACCTAACTTGTGGCTGGCCTAGGGAGATTAGAGTATCGGTCGA”, for which the binding signal amounted to 1.49 log2 normalized intensity.

Take “TAGGCATTGTCTTGAAAGATAAAGTGTCTCGCCTAGGGAGATTAGAGTATCGGTCGA”: the binding signal came out at 1.48 log2 normalized intensity.

Consider “AATGCGCAGAATTTCTTTTAATGTGTGCTTGCCTAGGGAGATTAGAGTATCGGTCGA”, for which the binding signal was 0.136 log2 normalized intensity.

On to “GACCTTTGGACTTGATAGAGTTTAAGTCTTGCCTAGGGAGATTAGAGTATCGGTCGA”, for which the binding signal came out at 7.2 log2 normalized intensity.

Consider “TAGGTATGCCCCATGGTAAGAACTACAGTTGCCTAGGGAGATTAGAGTATCGGTCGA”, for which the binding signal was found to be 1.21 log2 normalized intensity.

Turning to “TTTGCTCACTGTAACCTTTGCCCCCCAAGTGCCTAGGGAGATTAGAGTATCGGTCGA”, the binding signal worked out at 9.22 log2 normalized intensity.

As to “AATGATGATGACTTTTGACCCCAGGGGAAAGCCTAGGGAGATTAGAGTATCGGTCGA”, the binding signal was determined as 6.38 log2 normalized intensity.

As for “TATCTTGTGACCTTTGACTCATTATCCCCCGCCTAGGGAGATTAGAGTATCGGTCGA”, the binding signal was found to be 7.09 log2 normalized intensity.

Turning to “ACCTTTGACCTGGTACTATGACCTTTCACCGCCTAGGGAGATTAGAGTATCGGTCGA”, the binding signal was determined as 7.83 log2 normalized intensity.

As to “AACCAAGATAGTGACGGAGGTGACCTTTGGGCCTAGGGAGATTAGAGTATCGGTCGA”, the binding signal stood at 7.34 log2 normalized intensity.

With “AGTGTGTAAGTATGCTCACTGACCTCTGCCGCCTAGGGAGATTAGAGTATCGGTCGA”, the binding signal worked out at 3.94 log2 normalized intensity.

With “CTTTGGACTTTTGAACTAAGGCTGGAATGAGCCTAGGGAGATTAGAGTATCGGTCGA”, the binding signal was determined as 3.69 log2 normalized intensity.

Regarding “TTTTTGGCCTTTACCCCTTGAGTTTGAACTGCCTAGGGAGATTAGAGTATCGGTCGA”, the binding signal was 4.12 log2 normalized intensity.

Consider “TTTTTGAGATGGAATCTTGCCCTGTCGCCCGCCTAGGGAGATTAGAGTATCGGTCGA”, for which the binding signal stood at 3.19 log2 normalized intensity.

In the case of “GAGTCTGTTGTCTAACATTTTTGACCTTCAGCCTAGGGAGATTAGAGTATCGGTCGA”, the binding signal stood at 4.68 log2 normalized intensity.

“ACATCTTGATTTAGCCCAGTGAGACCCATTGCCTAGGGAGATTAGAGTATCGGTCGA”: the binding signal turned out to be 0.922 log2 normalized intensity.

Take “ATTGGCTTGGCTGTGTCCCTTGACCAAAGGGCCTAGGGAGATTAGAGTATCGGTCGA”: the binding signal is 2.62 log2 normalized intensity.

Consider “TATTCAGTCCCCCATCCCAGAGGTCAAACTGCCTAGGGAGATTAGAGTATCGGTCGA”, for which the binding signal turned out to be 5.57 log2 normalized intensity.

As to “CCTCCTCTCTGGGTCAAAGGTCATCGCACCGCCTAGGGAGATTAGAGTATCGGTCGA”, the binding signal worked out at 8.5 log2 normalized intensity.

Turning to “TCCTGATCTTTGACCTGGAGCATGACCCTTGCCTAGGGAGATTAGAGTATCGGTCGA”, the binding signal stood at 5.6 log2 normalized intensity.

In the case of “GCAAACCTGCCCTTTGCTCCAGAGGAAGATGCCTAGGGAGATTAGAGTATCGGTCGA”, the binding signal stood at 3.81 log2 normalized intensity.

Regarding “GGATTTTTTCTTGGACTTTGGTCATCCTTTGCCTAGGGAGATTAGAGTATCGGTCGA”, the binding signal was determined as 7.39 log2 normalized intensity.

For “AAGGCATGGGACCTTTGCCCTTCTTGTTAAGCCTAGGGAGATTAGAGTATCGGTCGA”, the binding signal was found to be 5.47 log2 normalized intensity.

In the case of “GATTGGACTTTGGCCTGTGAATCCACATTCGCCTAGGGAGATTAGAGTATCGGTCGA”, the binding signal worked out at 6.47 log2 normalized intensity.

Take “ACAGGTGCTCTTTATCAGCACCAAGAACAAGCCTAGGGAGATTAGAGTATCGGTCGA”: the binding signal is -0.837 log2 normalized intensity.

Regarding “GTTCTATGGGATGACCTTTGAGCAATAGGAGCCTAGGGAGATTAGAGTATCGGTCGA”, the binding signal is 6.05 log2 normalized intensity.

Consider “CAGTGGGAGACAGGCATTAACCCTTTAGTGGCCTAGGGAGATTAGAGTATCGGTCGA”, for which the binding signal was determined as 0.965 log2 normalized intensity.

With “ATTCACATCTCCAGTTCCAAAGTCCAGGTGGCCTAGGGAGATTAGAGTATCGGTCGA”, the binding signal was determined as 6.55 log2 normalized intensity.

Take “ACAGCAGTGGACTTTGACCTTGGCACTGAAGCCTAGGGAGATTAGAGTATCGGTCGA”: the binding signal amounted to 9.68 log2 normalized intensity.

Turning to “CATTGACTTTGCCTTTTGGCTAAAGTCCAAGCCTAGGGAGATTAGAGTATCGGTCGA”, the binding signal stood at 4.75 log2 normalized intensity.

On to “AACGGTTCAAAGGACAGACTTTGGACCTGGGCCTAGGGAGATTAGAGTATCGGTCGA”, for which the binding signal was 7.98 log2 normalized intensity.

Turning to “CCCAAGATGGATTGGGTCCACACATTCCTAGCCTAGGGAGATTAGAGTATCGGTCGA”, the binding signal amounted to 0.829 log2 normalized intensity.

With “GGATAATGTGCCCTTTGTACCTGGGGCAAAGCCTAGGGAGATTAGAGTATCGGTCGA”, the binding signal was 5.83 log2 normalized intensity.

For the sequence “AGTAACCTGACCCCCAGTGGAATGTGCCCTGCCTAGGGAGATTAGAGTATCGGTCGA”, the binding signal came out at 4.61 log2 normalized intensity.

With “GGCAGTCGTGATAGTGACCACCTGGTGGACGCCTAGGGAGATTAGAGTATCGGTCGA”, the binding signal stood at 1.42 log2 normalized intensity.

On to “ACGACCTTTGGACTTGAATTATCCTTATGGGCCTAGGGAGATTAGAGTATCGGTCGA”, for which the binding signal stood at 6.99 log2 normalized intensity.

Take “ATTCAGCATTGCTTGGGAGCAGTCCTTGGGGCCTAGGGAGATTAGAGTATCGGTCGA”: the binding signal was -0.959 log2 normalized intensity.

Regarding “AGATAGCATTCCAAGAGAGCAAAGTGCTTTGCCTAGGGAGATTAGAGTATCGGTCGA”, the binding signal is 1.21 log2 normalized intensity.

For “TTGAATTCCTTCTTCTTCTGGGGACTTCGGGCCTAGGGAGATTAGAGTATCGGTCGA”, the binding signal came out at 2.16 log2 normalized intensity.

In the case of “GTCCTTCCCAAGTCCTGCATGTGTTCACACGCCTAGGGAGATTAGAGTATCGGTCGA”, the binding signal stood at 1.21 log2 normalized intensity.
